{"source": "PubChem BioAssay AID1159580", "about": "(chemical genetic matrix, 2015)", "assay": "chemical genetic growth profiling, strain panel (AID 1159580);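 further: tested at 20 µM; growth read once vehicle control cultures reached saturation at 30 °C; 1 = growth at the plate median or of vehicle wells; lower values mean less growth of the strain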", "settings": "S. cerevisiae deletion strains, growth OD", "note": "Among all 5,500 compounds or so, about 2,000 (36%) were called active. Inconclusive results (about 18%) are left out. The list shows a part of the results. Values without a mark were called inactive. No stated cut-off is given here; in the data, active means normalized growth mostly below about 0.91 (no sharp cut-off); inconclusive means no clear call, values can overlap the other calls; inactive means mostly above about 0.92."}
{"smiles": "C[C@@H]1CC[C@@]2(NC1)O[C@H]1C[C@H]3C4CC=C5C[C@@H](O)CC[C@]5(C)C4CC[C@]3(C)C1[C@@H]2C", "note": "(some centres undefined)", "values": [{"measurement": "normalized growth", "setting": "locus YJL187C, strain SWE1 (second series), active compounds read low", "value": "0.103 (active)"}, {"measurement": "normalized growth", "setting": "locus YJR066W, strain TOR1, active compounds read low", "value": 0.985}, {"measurement": "normalized growth", "setting": "locus YJR075W, strain HOC1, active compounds read low", "value": "0.119 (active)"}, {"measurement": "normalized growth", "setting": "locus YKL009W, strain mrt4, active compounds read low", "value": "0.807 (active)"}, {"measurement": "normalized growth", "setting": "locus YKL068W, active compounds read low", "value": 1.01}, {"measurement": "normalized growth", "setting": "locus YKL085W, strain MDH1 (second series), active compounds read low", "value": 0.942}, {"measurement": "normalized growth", "setting": "locus YKL085W, strain MDH1, active compounds read low", "value": 0.942}, {"measurement": "normalized growth", "setting": "locus YKL160W, strain elf1, active compounds read low", "value": "0.12 (active)"}, {"measurement": "normalized growth", "setting": "locus YKR001C, strain vps1, active compounds read low", "value": "0.0859 (active)"}, {"measurement": "normalized growth", "setting": "locus YKR026C, strain gcn3, active compounds read low", "value": "0.0875 (active)"}, {"measurement": "normalized growth", "setting": "locus YKR091W, strain srl3, active compounds read low", "value": "0.109 (active)"}, {"measurement": "normalized growth", "setting": "locus YLL001W, strain dnm1, active compounds read low", "value": "0.074 (active)"}, {"measurement": "normalized growth", "setting": "locus YLL026W, active compounds read low", "value": "0.0713 (active)"}, {"measurement": "normalized growth", "setting": "locus YLL041C, strain sdh2, active compounds read low", "value": "0.075 (active)"}, {"measurement": "normalized growth", "setting": "locus YLR027C, strain aat2, active compounds read low", "value": "0.0705 (active)"}, {"measurement": "normalized growth", "setting": "locus YLR039C, strain RIC1, active compounds read low", "value": "0.33 (active)"}, {"measurement": "normalized growth", "setting": "locus YLR058C, strain SHM2, active compounds read low", "value": "0.0802 (active)"}, {"measurement": "normalized growth", "setting": "locus YLR102C, strain apc9, active compounds read low", "value": "0.088 (active)"}, {"measurement": "normalized growth", "setting": "locus YLR113W, strain HOG1, active compounds read low", "value": 1.04}, {"measurement": "normalized growth", "setting": "locus YLR221C, strain rsa3, active compounds read low", "value": "0.0678 (active)"}, {"measurement": "normalized growth", "setting": "locus YLR258W, strain gsy2, active compounds read low", "value": "0.0842 (active)"}, {"measurement": "normalized growth", "setting": "locus YLR262C, strain YPT6 (second series), active compounds read low", "value": "0.341 (active)"}, {"measurement": "normalized growth", "setting": "locus YLR268W, strain sec22, active compounds read low", "value": "0.0987 (active)"}, {"measurement": "normalized growth", "setting": "locus YLR320W, strain mms22, active compounds read low", "value": "0.091 (active)"}, {"measurement": "normalized growth", "setting": "locus YLR342W, strain FKS1 (second series), active compounds read low", "value": "0.0987 (active)"}, {"measurement": "normalized growth", "setting": "locus YLR342W, strain FKS1, active compounds read low", "value": "0.0952 (active)"}, {"measurement": "normalized growth", "setting": "locus YLR357W, strain rsc2, active compounds read low", "value": "0.172 (active)"}, {"measurement": "normalized growth", "setting": "locus YLR370C, strain arc18, active compounds read low", "value": "0.066 (active)"}, {"measurement": "normalized growth", "setting": "locus YLR371W, strain rom2, active compounds read low", "value": "0.0867 (active)"}, {"measurement": "normalized growth", "setting": "locus YLR384C, strain iki3, active compounds read low", "value": "0.702 (active)"}, {"measurement": "normalized growth", "setting": "locus YLR418C, strain cdc73, active compounds read low", "value": "0.127 (active)"}, {"measurement": "normalized growth", "setting": "locus YML016C, strain PPZ1, active compounds read low", "value": "0.0701 (active)"}, {"measurement": "normalized growth", "setting": "locus YML032C, strain rad52, active compounds read low", "value": "0.112 (active)"}, {"measurement": "normalized growth", "setting": "locus YML120C, strain ndi1, active compounds read low", "value": "0.0773 (active)"}, {"measurement": "normalized growth", "setting": "locus YML124C, strain tub3, active compounds read low", "value": "0.0964 (active)"}, {"measurement": "normalized growth", "setting": "locus YMR058W, strain fet3, active compounds read low", "value": "0.0836 (active)"}, {"measurement": "normalized growth", "setting": "locus YMR078C, strain ctf18, active compounds read low", "value": "0.0876 (active)"}, {"measurement": "normalized growth", "setting": "locus YMR125W, strain sto1, active compounds read low", "value": "0.089 (active)"}, {"measurement": "normalized growth", "setting": "locus YMR129W, active compounds read low", "value": "0.0739 (active)"}, {"measurement": "normalized growth", "setting": "locus YMR205C, strain PFK2, active compounds read low", "value": "0.15 (active)"}, {"measurement": "normalized growth", "setting": "locus YMR223W, strain ubp8, active compounds read low", "value": "0.0986 (active)"}, {"measurement": "normalized growth", "setting": "locus YMR231W, strain pep5, active compounds read low", "value": "0.319 (active)"}, {"measurement": "normalized growth", "setting": "locus YMR307W, strain GAS1, active compounds read low", "value": "0.145 (active)"}, {"measurement": "normalized growth", "setting": "locus YNL067W, strain RPL9B, active compounds read low", "value": "0.132 (active)"}, {"measurement": "normalized growth", "setting": "locus YNL071W, strain lat1, active compounds read low", "value": "0.0643 (active)"}, {"measurement": "normalized growth", "setting": "locus YNL183C, strain NPR1, active compounds read low", "value": 0.989}, {"measurement": "normalized growth", "setting": "locus YNL209W, strain ssb2, active compounds read low", "value": "0.19 (active)"}, {"measurement": "normalized growth", "setting": "locus YNL233W, strain BNI4, active compounds read low", "value": "0.0774 (active)"}, {"measurement": "normalized growth", "setting": "locus YNL248C, strain rpa49, active compounds read low", "value": "0.079 (active)"}, {"measurement": "normalized growth", "setting": "locus YNL250W, strain rad50, active compounds read low", "value": "0.889 (active)"}, {"measurement": "normalized growth", "setting": "locus YNL271C, strain bni1, active compounds read low", "value": "0.848 (active)"}, {"measurement": "normalized growth", "setting": "locus YNL298W, strain CLA4, active compounds read low", "value": "0.767 (active)"}, {"measurement": "normalized growth", "setting": "locus YNL307C, strain MCK1, active compounds read low", "value": "0.0706 (active)"}, {"measurement": "normalized growth", "setting": "locus YNL322C, strain KRE1 (second series), active compounds read low", "value": "0.0978 (active)"}, {"measurement": "normalized growth", "setting": "locus YNR049C, strain mso1, active compounds read low", "value": "0.0668 (active)"}, {"measurement": "normalized growth", "setting": "locus YNR052C, strain pop2, active compounds read low", "value": "0.282 (active)"}, {"measurement": "normalized growth", "setting": "locus YOL012C, strain htz1", "value": 0.198}, {"measurement": "normalized growth", "setting": "locus YOL147C, strain pex11, active compounds read low", "value": "0.0757 (active)"}, {"measurement": "normalized growth", "setting": "locus YOR001W, strain rrp6, active compounds read low", "value": "0.083 (active)"}, {"measurement": "normalized growth", "setting": "locus YOR061W, strain CKA2, active compounds read low", "value": "0.0862 (active)"}, {"measurement": "normalized growth", "setting": "locus YOR069W, strain VPS5, active compounds read low", "value": "0.104 (active)"}, {"measurement": "normalized growth", "setting": "locus YOR070C, strain gyp1, active compounds read low", "value": "0.151 (active)"}, {"measurement": "normalized growth", "setting": "locus YOR080W, strain dia2, active compounds read low", "value": "0.277 (active)"}, {"measurement": "normalized growth", "setting": "locus YOR083W, strain WHI5, active compounds read low", "value": "0.134 (active)"}, {"measurement": "normalized growth", "setting": "locus YOR106W, strain vam3, active compounds read low", "value": "0.0987 (active)"}, {"measurement": "normalized growth", "setting": "locus YOR136W, strain idh2, active compounds read low", "value": "0.108 (active)"}, {"measurement": "normalized growth", "setting": "locus YOR144C, strain elg1, active compounds read low", "value": "0.0812 (active)"}, {"measurement": "normalized growth", "setting": "locus YOR184W, strain ser1, active compounds read low", "value": "0.0846 (active)"}, {"measurement": "normalized growth", "setting": "locus YOR231W, strain MKK1, active compounds read low", "value": 1.03}, {"measurement": "normalized growth", "setting": "locus YOR265W, strain rbl2, active compounds read low", "value": "0.0812 (active)"}, {"measurement": "normalized growth", "setting": "locus YOR270C, strain vph1, active compounds read low", "value": "0.0993 (active)"}, {"measurement": "normalized growth", "setting": "locus YOR290C, strain snf2, active compounds read low", "value": "0.074 (active)"}, {"measurement": "normalized growth", "setting": "locus YOR316C, strain cot1, active compounds read low", "value": "0.0883 (active)"}, {"measurement": "normalized growth", "setting": "locus YPL051W, strain arl3, active compounds read low", "value": "0.436 (active)"}, {"measurement": "normalized growth", "setting": "locus YPL055C, strain LGE1, active compounds read low", "value": "0.137 (active)"}, {"measurement": "normalized growth", "setting": "locus YPL078C, strain atp4, active compounds read low", "value": "0.0699 (active)"}, {"measurement": "normalized growth", "setting": "locus YPL106C, strain sse1, active compounds read low", "value": "0.154 (active)"}, {"measurement": "normalized growth", "setting": "locus YPL240C, strain hsp82, active compounds read low", "value": "0.0838 (active)"}, {"measurement": "normalized growth", "setting": "locus YPL256C, strain CLN2, active compounds read low", "value": 1.07}, {"measurement": "normalized growth", "setting": "locus YPR119W, strain clb2, active compounds read low", "value": "0.0943 (active)"}, {"measurement": "normalized growth", "setting": "locus YPR141C, strain kar3, active compounds read low", "value": 1.06}, {"measurement": "normalized growth", "setting": "locus YPR163C, strain tif3, active compounds read low", "value": "0.0947 (active)"}, {"measurement": "normalized growth", "setting": "locus YPR167C, strain met16, active compounds read low", "value": "0.0878 (active)"}, {"measurement": "normalized growth", "setting": "strain wtn01, active compounds read low", "value": "0.0815 (active)"}]}
